Laboratory results: PubChem BioAssay
For part of these data: Entries with a potency or affinity are not part of this list. Active and inactive are the calls of the source.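 The calls were made as follows, unless noted: active = earlier screen potentiator hit that boosts the TRPC4 ion channel at some dose, with a dose response; inactive = no potentiation, no dose response, or not a prior hit.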

Legend:
[1] = system: TRPC4 beta (transient receptor potential cation channel C4), mouse; assay: TRPC4 cation channel opening, retest – cell-based, Fluo4 calcium, HEK293 TRPC4beta/mu-opioid, duplicates, 10 µM, confirmation (AID 2426;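 active = fluorescence ratio normalized to control raised more than 50% in primary screen plus both repeat runs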); details: Fluo4 calcium fluorescence, at 10 µM; active compounds read high
[2] = system: transient receptor potential cation channel C4 beta (TRPC4), mouse; assay: TRPC4 cation channel opening, second retest – cell-based, second round, Fluo4, HEK293 TRPC4beta/mu-opioid, 1 µM, confirmation (AID 2461;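 active = primary screen active and over 50% activation in each of two duplicate runs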); details: Fluo4 calcium fluorescence, at 1 µM; active compounds read high
[3] = system: TRPC4 (transient receptor potential cation channel C4 beta), mouse; assay: potentiation of DAMGO EC20 TRPC4 response – cell-based, second round, Fluo-4, HEK293 TRPC4beta/mu-opioid, 1 µM, confirmation (AID 2554;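 active = primary screen hit whose fluorescence ratio, in both repeats, exceeds the weak agonist control mean by 3 SD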); details: DAMGO EC20, Fluo-4 calcium flux, at 1 µM; active compounds read high
[4] = system: TRPC4 beta (transient receptor potential cation channel C4), mouse; assay: potentiation of DAMGO EC20 TRPC4 response – cell-based, Fluo-4, HEK293 TRPC4beta/mu-opioid, confirmation (AID 2555;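 active = primary screen hit whose calcium fluorescence ratio, in both repeats, exceeds the weak agonist control mean by 3 SD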); details: DAMGO EC20, Fluo-4 calcium flux, at 10 µM; active compounds read high
[5] = target: Short transient receptor potential channel 4 (Mus musculus) (UniProt Q9QUQ5); assay: blockers of DAMGO-evoked TRPC4 calcium flux – cell-based, Fluo4, HEK293 TRPC4beta/mu-opioid, confirmation (AID 2636;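 active = calcium signal cut by more than 3 SD below the full-agonist control yet still positive, in both repeats and the earlier primary screen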); details: at 10 µM; active compounds read high
Short transient receptor potential channel 4 (Mus musculus), sequence (Q9QUQ5 whole entry, looked up): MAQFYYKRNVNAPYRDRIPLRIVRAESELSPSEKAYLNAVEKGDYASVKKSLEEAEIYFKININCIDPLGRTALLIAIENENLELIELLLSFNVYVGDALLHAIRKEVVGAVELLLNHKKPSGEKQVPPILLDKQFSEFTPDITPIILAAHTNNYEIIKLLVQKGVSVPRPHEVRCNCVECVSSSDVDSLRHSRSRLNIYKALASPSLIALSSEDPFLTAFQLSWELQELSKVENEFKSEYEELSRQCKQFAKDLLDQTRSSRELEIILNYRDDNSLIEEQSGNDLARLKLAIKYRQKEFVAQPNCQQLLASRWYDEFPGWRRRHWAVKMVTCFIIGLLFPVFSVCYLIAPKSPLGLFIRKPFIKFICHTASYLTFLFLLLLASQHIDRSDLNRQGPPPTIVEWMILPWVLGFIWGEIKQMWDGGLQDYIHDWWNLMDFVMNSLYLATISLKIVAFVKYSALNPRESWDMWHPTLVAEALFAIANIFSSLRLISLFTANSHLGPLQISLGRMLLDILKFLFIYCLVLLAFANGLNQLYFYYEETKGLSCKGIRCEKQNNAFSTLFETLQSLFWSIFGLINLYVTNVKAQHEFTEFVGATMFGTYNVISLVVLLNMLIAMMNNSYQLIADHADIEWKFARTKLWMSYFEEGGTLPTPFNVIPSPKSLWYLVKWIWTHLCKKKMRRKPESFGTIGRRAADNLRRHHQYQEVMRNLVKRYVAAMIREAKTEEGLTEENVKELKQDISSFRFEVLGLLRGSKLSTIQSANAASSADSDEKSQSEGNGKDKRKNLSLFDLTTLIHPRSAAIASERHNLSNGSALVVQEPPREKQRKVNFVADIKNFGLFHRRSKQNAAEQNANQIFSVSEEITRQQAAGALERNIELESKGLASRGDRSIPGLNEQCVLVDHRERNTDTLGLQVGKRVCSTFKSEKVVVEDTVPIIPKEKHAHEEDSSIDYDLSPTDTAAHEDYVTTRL

[6] = target: Short transient receptor potential channel 4 (Mus musculus) (UniProt Q9QUQ5); assay: blockers of DAMGO-evoked TRPC4 calcium flux – cell-based, second round, Fluo4, HEK293 TRPC4beta/mu-opioid, 1 µM, confirmation (AID 2637;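 active = calcium signal ratio cut to more than 3 SD under the fully stimulated control mean yet still positive, in both repeats and the primary screen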;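 as to inhibition: percent of integrated ratio relative to wells lacking test compound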); details: at 1 µM; active compounds read high
[7] = target: Short transient receptor potential channel 4 (Mus musculus) (UniProt Q9QUQ5); assay: calcium entry via TRPC4 opening agents – cell-based, HEK293 TRPC4/mu-opioid, Fluo-4 calcium, dose response (AID 434937;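 active = primary screen activator hit with a dose response curve and TRPC4 channel activation at any tested dose; inactive = no activation, no dose response, or not a primary hit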)
[8] = target: Short transient receptor potential channel 4 (Mus musculus) (UniProt Q9QUQ5); assay: potentiation of DAMGO-evoked TRPC4 calcium signal – cell-based, HEK293 TRPC4/mu-opioid, Fluo-4 calcium, EC20 DAMGO, dose response (AID 434941);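 also: calcium entry triggered by an EC20 dose of DAMGO at the co-expressed mu-opioid receptor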
[9] = target: Short transient receptor potential channel 6 (Mus musculus) (UniProt Q61143); assay: TRPC6 blockade by TRPC4 inhibitor hits – cell-based, HEK293, membrane potential dye, duplicate, selectivity assay for TRPC4 inhibitor project, confirmation (AID 434948;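 active = active in primary screen and both duplicates, each dropping signal beyond three positive-control SD with fluorescence still positive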); details: HEK293 TRPC6, membrane potential dye fluorescence, at 10 µM, stimulated with maximal-effect acetylcholine; active compounds read high
Short transient receptor potential channel 6 (Mus musculus), sequence (Q61143 whole entry, looked up): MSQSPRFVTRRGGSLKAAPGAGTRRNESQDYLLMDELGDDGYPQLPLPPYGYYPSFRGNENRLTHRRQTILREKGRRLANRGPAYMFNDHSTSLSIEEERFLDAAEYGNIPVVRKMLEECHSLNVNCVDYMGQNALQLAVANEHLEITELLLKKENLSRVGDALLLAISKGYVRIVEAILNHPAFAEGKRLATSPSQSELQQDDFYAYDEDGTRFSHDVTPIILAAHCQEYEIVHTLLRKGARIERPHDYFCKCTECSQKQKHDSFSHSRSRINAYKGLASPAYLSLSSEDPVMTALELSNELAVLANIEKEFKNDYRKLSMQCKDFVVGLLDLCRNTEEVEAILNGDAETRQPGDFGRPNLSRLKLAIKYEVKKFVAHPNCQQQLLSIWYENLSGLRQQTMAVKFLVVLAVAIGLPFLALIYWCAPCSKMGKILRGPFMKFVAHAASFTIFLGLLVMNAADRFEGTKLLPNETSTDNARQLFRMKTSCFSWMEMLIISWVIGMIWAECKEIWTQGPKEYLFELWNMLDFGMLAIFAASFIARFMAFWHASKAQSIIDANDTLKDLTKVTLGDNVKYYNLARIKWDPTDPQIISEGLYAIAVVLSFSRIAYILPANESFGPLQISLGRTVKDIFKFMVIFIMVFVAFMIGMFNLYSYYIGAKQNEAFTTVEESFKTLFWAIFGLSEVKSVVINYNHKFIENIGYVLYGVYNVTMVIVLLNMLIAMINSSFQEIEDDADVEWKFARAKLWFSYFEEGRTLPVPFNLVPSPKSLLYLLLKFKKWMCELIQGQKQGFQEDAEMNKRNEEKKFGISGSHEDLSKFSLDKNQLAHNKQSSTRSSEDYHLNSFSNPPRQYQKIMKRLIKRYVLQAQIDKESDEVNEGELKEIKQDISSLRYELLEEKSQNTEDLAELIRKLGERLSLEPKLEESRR

[10] = target: Short transient receptor potential channel 6 (Mus musculus) (UniProt Q61143); assay: TRPC6 opening by TRPC4 activator hits – cell-based, HEK293, membrane potential dye, duplicate, selectivity assay for TRPC4 activator project, confirmation (AID 434950;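 active = membrane potential signal rise above negative control mean plus 3 SD in both duplicates, also active in the earlier TRPC4 screen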); details: HEK293 TRPC6, membrane potential fluorescence, at 10 µM; activation: active compounds read high; outcome: activation
[11] = target: Short transient receptor potential channel 6 (Mus musculus) (UniProt Q61143); assay: positive modulators of mouse TRPC6 channel – HEK293 cells, membrane potential dye, duplicate, selectivity assay for TRPC4 potentiator project, confirmation (AID 434952;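 active = compound raising the membrane signal above positive-control mean plus 3 SD in both repeats, and a primary screen hit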); details: HEK293 TRPC6, membrane potential dye fluorescence, at 10 µM, maximal acetylcholine added after compound; active compounds read high
[12] = target: Short transient receptor potential channel 4 (Mus musculus) (UniProt Q9QUQ5); assay: calcium flux activators in TRPC4/5HT1a cells, counter-screen for TRPC4 activator project, cell-based, second counter screen, HEK293 TRPC4/5HT1a, Fluo-4 (AID 434977;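 active = calcium signal rise above buffer-control mean plus 5 SD in both duplicates, and also a hit in the primary screen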); details: Fluo-4 calcium flux, at 10 µM; active compounds read high
[13] = serotonin-gated TRPC4 signal block – cell-based, second counter screen, HEK293 TRPC4/5HT1a, Fluo-4, counter-screen for TRPC4 inhibitor project, confirmation (AID 434978;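 active = primary screen active whose calcium signal fell more than 3 SD beyond the full-serotonin control mean in both duplicate plates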;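 as to outcome: serotonin given first at submaximal then at maximal dose after compound preincubation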); details: Fluo-4 calcium flux, at 10 µM, serotonin added to trigger calcium flux; active compounds read high
[14] = system: TRPC4 (mouse), co-expressed with 5HT1a in HEK293; assay: enhancement of serotonin-evoked TRPC4 response – cell-based, second counter screen, HEK293 TRPC4/5HT1a, Fluo-4, counter-screen for TRPC4 potentiator project, confirmation (AID 434979;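 active = signal rise over 3 SD above mean of control wells given weak agonist, in both repeats and first screen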); details: Fluo-4 calcium flux, at 10 µM, serotonin added at its EC20 dose; active compounds read high
[15] = nonspecific calcium rise without TRPC4 – cell-based, HEK293 mu-opioid receptor line, counter-screen for TRPC4 activator project, confirmation (AID 449723;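 active = hit in primary screen, with calcium signal over 5 SD above buffer well mean in both duplicates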;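 also: counter screen cells carry the mu-opioid receptor alone and lack TRPC4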); details: HEK293 mu-opioid cells, Fluo-4 calcium fluorescence, at 10 µM; active compounds read high
[16] = nonspecific potentiation of DAMGO calcium response – cell-based, HEK293 mu-opioid receptor line, counter-screen for TRPC4 allosteric potentiator project, confirmation (AID 449724;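 active = calcium signal rise more than 3 SD above the low-dose agonist control mean, in both duplicate plates and the primary screen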); details: HEK293 mu-opioid receptor cells, Fluo-4 calcium flux, at 10 µM, compound added before EC20 DAMGO stimulus; active compounds read high

SMILES	outcome [1]	outcome [2]	outcome [3]	outcome [4]	inhibition [5]	outcome [6]	outcome [7]	outcome [8]	outcome [9]	outcome [10]	outcome [11]	outcome [12]	inhibition [13]	outcome [14]	outcome [15]	outcome [16]	outcome [13]	inhibition [9]	outcome [5]	inhibition [6]
CC(OC(=O)CNC(=O)c1ccccc1F)C(=O)Nc1nc(-c2ccccc2)cs1 (stereo not given)	inactive	inactive	inactive	inactive	78% (active)	inactive	inactive	inactive	inactive	inactive	inactive	inactive	44.3% (active)	inactive	inactive	inactive				
COc1ccc(C(CNC(=O)c2oc3ccc(Cl)cc3c2C)N2CCCCC2)cc1 (stereo not given)	inactive	inactive	inactive	inactive	83% (active)	inactive	inactive	inactive	inactive	inactive	inactive	inactive		inactive	inactive	inactive	inactive			
COc1cc(CNC2CCCC2)c(Br)cc1OC1CCCC1	inactive	inactive	inactive	inactive	95% (active)	inactive	inactive	inactive		inactive	inactive	inactive		inactive	inactive	inactive	inactive	53% (active)		
CC(C)n1c(NCc2c[nH]c3ccccc23)nc2ccccc21	inactive	inactive	inactive	inactive	50% (active)	inactive	inactive	inactive		inactive	inactive	inactive	26.4% (active)	inactive	inactive	inactive		33.5% (active)		
CCCCCCCCCCCCOC(=O)C[N+](C)(C)C	inactive	inactive	inactive	inactive		inactive	inactive	inactive	inactive	inactive	inactive	inactive	37.5% (active)	inactive	inactive	inactive			inactive	
CCOc1ccccc1CN1CCN(Cc2cccc3nonc23)CC1CCO (stereo not given)	inactive	inactive	inactive	inactive		inactive	inactive	inactive	inactive	inactive	inactive	inactive		inactive	inactive	inactive	inactive		inactive	
Cc1nc2ccccc2n1CCOc1ccc(F)cc1	inactive	inactive	inactive	inactive	95% (active)		inactive	inactive	inactive	inactive	inactive	inactive	7.92% (active)	inactive	inactive	inactive				79% (active)
CCC1(C(=O)c2ccccc2)C(c2ccc([N+](=O)[O-])cc2)C1(C(=O)OC)C(=O)OC (stereo not given)	inactive	inactive	inactive	inactive	71% (active)	inactive	inactive	inactive	inactive	inactive	inactive	inactive		inactive	inactive	inactive	inactive			
Cc1c(N)c(C(C)(C)C)cc(C(C)(C)C)c1[N+](=O)[O-]	inactive	inactive	inactive	inactive	92% (active)	inactive	inactive	inactive	inactive	inactive	inactive	inactive	29.4% (active)	inactive	inactive	inactive				
Brc1ccc(CN2C3=NCCCN3c3ccccc32)cc1	inactive	inactive	inactive	inactive	96% (active)		inactive	inactive	inactive	inactive	inactive	inactive	9.36% (active)	inactive	inactive	inactive				75% (active)
c1ccc(CN2CCN(Cc3c[nH]c4ccccc34)CC2)cc1	inactive	inactive	inactive	inactive	88% (active)	inactive	inactive	inactive	inactive	inactive	inactive	inactive	31.6% (active)	inactive	inactive	inactive				
N=c1sccn1CC(=O)Nc1ccccc1Oc1ccccc1	inactive	inactive	inactive	inactive	92% (active)		inactive	inactive		inactive	inactive	inactive	34.6% (active)	inactive	inactive	inactive		48% (active)		48% (active)
Cc1ccc(O)c(CNc2nc3ccccc3[nH]2)c1	inactive	inactive	inactive	inactive	96% (active)		inactive	inactive	inactive	inactive	inactive	inactive	24.5% (active)	inactive	inactive	inactive				76% (active)
CCOc1cc(CNCCCN2CCOCC2)cc(Br)c1OCc1ccccc1Cl	inactive	inactive	inactive	inactive	77% (active)	inactive	inactive	inactive	inactive	inactive	inactive	inactive		inactive	inactive	inactive	inactive			
COC(=O)c1cccc2c1-c1ccccc1/C2=N/O	inactive	inactive	inactive	inactive	81% (active)		inactive	inactive	inactive	inactive	inactive	inactive	27.9% (active)	inactive	inactive	inactive				43% (active)
